# PMC4336329 (PLoS ONE, 2015)
# Among all 310,000 compounds or so, about 2,200 (0.71%) showed an effect of 50% or more. Effects have a minus sign here. This is one part of a sample in which strong results are shown more often than they occur.
# Molecular target: human ether-à-go-go-related gene (hERG) potassium channel (human, UniProt Q12809)
# Assay: primary screen, population patch clamp on CHO cells stably expressing hERG; higher = less effect of the substance
# human ether-à-go-go-related gene (hERG) potassium channel, sequence (Q12809 whole entry, looked up): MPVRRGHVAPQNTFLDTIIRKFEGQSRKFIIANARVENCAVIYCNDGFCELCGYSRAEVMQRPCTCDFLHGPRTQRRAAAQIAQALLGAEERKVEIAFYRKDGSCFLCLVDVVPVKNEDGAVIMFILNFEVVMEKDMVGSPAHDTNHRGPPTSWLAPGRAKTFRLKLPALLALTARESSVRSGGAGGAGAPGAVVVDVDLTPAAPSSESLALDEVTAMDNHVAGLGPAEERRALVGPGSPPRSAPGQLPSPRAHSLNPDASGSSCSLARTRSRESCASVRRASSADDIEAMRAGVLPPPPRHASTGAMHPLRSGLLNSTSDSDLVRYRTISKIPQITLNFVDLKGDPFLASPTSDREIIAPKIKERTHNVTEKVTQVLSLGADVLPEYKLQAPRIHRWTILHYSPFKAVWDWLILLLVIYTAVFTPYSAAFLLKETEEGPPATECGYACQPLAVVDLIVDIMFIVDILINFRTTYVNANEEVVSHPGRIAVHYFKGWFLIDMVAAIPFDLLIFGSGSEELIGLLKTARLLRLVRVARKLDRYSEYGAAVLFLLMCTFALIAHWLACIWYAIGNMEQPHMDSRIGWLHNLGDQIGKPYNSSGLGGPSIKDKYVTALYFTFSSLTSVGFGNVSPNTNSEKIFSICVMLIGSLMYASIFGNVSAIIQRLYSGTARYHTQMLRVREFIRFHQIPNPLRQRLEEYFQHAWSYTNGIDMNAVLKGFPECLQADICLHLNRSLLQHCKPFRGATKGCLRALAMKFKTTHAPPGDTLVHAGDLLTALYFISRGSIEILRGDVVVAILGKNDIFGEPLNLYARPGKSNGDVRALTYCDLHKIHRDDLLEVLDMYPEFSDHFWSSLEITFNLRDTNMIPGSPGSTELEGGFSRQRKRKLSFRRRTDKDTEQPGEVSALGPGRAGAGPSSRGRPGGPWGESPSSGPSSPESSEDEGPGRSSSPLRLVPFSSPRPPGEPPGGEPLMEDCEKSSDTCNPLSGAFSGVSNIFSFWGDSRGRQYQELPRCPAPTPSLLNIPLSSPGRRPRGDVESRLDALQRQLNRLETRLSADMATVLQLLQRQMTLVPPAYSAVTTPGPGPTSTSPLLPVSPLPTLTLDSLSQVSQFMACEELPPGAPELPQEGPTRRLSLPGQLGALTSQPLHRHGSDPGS
row,SMILES,"hERG current change (%, negative = inhibition) at 1uM [%]"
1,Cc1cc(F)ccc1S(=O)(=O)Nc1ccc(O)c(Sc2ncn[nH]2)c1,20.6
2,CCN(Cc1ccncc1)C(=O)c1cc(COc2ccc(C)c(C)c2)on1,-5.56
3,Cc1ccc(-n2c(SCC(=O)NC3CCCCC3)nc3c(c2=O)SCC3)cc1,9.81
4,O=S(=O)(NCC(c1cccnc1)N1CCN(Cc2ccccc2)CC1)c1ccc(Cl)cc1 (stereo not shown),-60.6
5,COc1ccc(NC(=O)CN2CCC(C)CC2)cc1,-0.0667
6,COc1cc(N/C(N)=N/c2nc(C)cc(C)n2)c(OC)cc1Cl,-17.2
7,Cc1ccc(C(=O)NC2CCN(C(=O)Nc3ccc(F)cc3)CC2)cc1,8.68
8,O=C(c1ccccc1)c1c[nH]c(C(=O)C(Cl)(Cl)Cl)c1,16
9,COc1ccc2c(c1)c(C(=O)C(C)N1CCCCC1)c(C)n2C (stereo not shown),16.9
10,COc1cccc(CN2C(=O)[C@H]3Cc4c([nH]c5ccccc45)C(C)(C)N3C2=O)c1,15.2
11,CS(=O)(=O)c1ccccc1C(=O)N(CCc1ccccc1)Cc1ccccc1,9.2
12,CC(C)CCN1CCN(CCCc2ccccc2)CC1CCO (stereo not shown),-1.8
13,CCOC(=O)C1(Cc2ccc(Cl)cc2)CCN(C(C)CCn2cccn2)CC1 (stereo not shown),-87.1
14,COc1cc(C2C(C(=O)c3cccs3)=C(O)C(=O)N2c2cc(C)on2)ccc1O (stereo not shown),2.84
15,Cn1nc([N+](=O)[O-])nc1Sc1nnnn1-c1ccc(C(=O)O)cc1,8.97
16,Br.O=C(CN1CCCCC1CO)c1ccc(OC(F)F)cc1 (stereo not shown),-21.3
17,Cc1ccc(CN2CC(C(=O)Nc3ccc(F)c([N+](=O)[O-])c3)CC2=O)cc1 (stereo not shown),-1.97
18,COc1ccc(C(=O)NC2CC2)cc1OC1CCN(Cc2ccc(SC)cc2)CC1,-96.9
19,Cc1ccc2nc(N(CCCN(C)C)C(=O)c3ccco3)sc2c1.Cl,-9.63
20,Cc1c(CCC(=O)N2CCC[C@H]2C(=O)O)c(=O)oc2c(C)c3oc4c(c3cc12)CCCC4,21.1
21,COc1ccc(NC(=O)CN2CCCC2)cc1,14.6
22,O=C(NCCNC(=O)c1cccnc1)c1ccc(Br)cc1,29.6

row,SMILES,"hERG current change (%, negative = inhibition) at 1uM [%]"
1,c1ccc2c(c1)nc(NCc1ccc3c(c1)OCO3)n2CCN1CCOCC1,-40.7
2,COc1ccccc1Nc1nc(N)nc(CN2CCN(Cc3ccc4c(c3)OCO4)CC2)n1,-79.8
3,CC(=O)N1CCC(C(=O)Nc2ccccc2)(N(Cc2ccccc2)C(=O)c2cccnc2)CC1,17.6
4,COc1ccc(OCC(O)CN2CCNCC2)cc1.Cl (stereo not shown),14.6
5,Cc1cccn2c(=O)c3cc(C(=O)NCc4ccco4)c(=N)n(CCOCCO)c3nc12,-63.3
6,c1ccc(-c2oc3ncnc(NCCN4CCOCC4)c3c2-c2ccccc2)cc1,9.8
7,O=C(Nc1cccc(Cl)c1N1CCOCC1)c1ccc([N+](=O)[O-])o1,3.63
8,OC(COC(c1ccccc1)c1ccccc1)CN1CCN(c2ccccn2)CC1 (stereo not shown),-73.5
9,Cc1cc(NCCN2CCOCC2)c2ccc3ccccc3c2n1,-58.3
10,Cc1ccc2nc(CSc3nnc(-c4ccco4)n3-c3ccccc3)cc(=O)n2c1,-2.87
11,COCCNCCCOc1ccc(Br)cc1Cl.O=C(O)C(=O)O,0.786
12,CCCOc1ccccc1N/C(N)=N/c1nc(C)cc(C)n1,-59.4
13,Cc1cccc(CN2C[C@]34C=C[C@@H](C[C@@H]3S2(=O)=O)O4)c1,10.3
14,CCn1ccnc1CN1CCC(CO)(CCOc2ccccc2)CC1,13.1
15,O=C1CCN(CCc2ccccc2)CCN1[C@H](COc1ccccc1)c1ccccc1,-82.8
16,COc1ccc(/C(N)=N/OC(=O)CCc2ccccc2)cc1,4.26
17,COCCC(=O)N1CCC(Oc2ccc(C(=O)N3C[C@@H]4CCC[C@H]3C4)cc2)CC1,5.49
18,O=C(CCN1C(=O)c2ccccc2C1=O)NC(=S)Nc1ccccc1Cl,5.29
19,COc1ccc(C(c2sc3nc(C)nn3c2O)N2CCN(Cc3ccccc3)CC2)cc1OC (stereo not shown),3.82
20,OCC1(Cc2ccccc2)CCN(Cc2cnn(-c3ccccc3F)c2)CC1,-4.22
21,CSCCC(=O)N(C)CC1CCCN(CCc2cccc(C(F)(F)F)c2)C1 (stereo not shown),-55.1
22,C#CCCOC(=O)N1C2=NC(C(=O)OC)=C(C(=O)OC)[C@@H]3N(C)c4ccc(OC)cc4[C@]23C[C@H]1C(=O)OC,-0.338

row,SMILES,"hERG current change (%, negative = inhibition) at 1uM [%]"
1,COc1ccc(CNC(=O)C2CCN(C(=O)c3cccc(Cl)c3)CC2)cc1,-3.93
2,O=C1c2ccccc2C(=O)N1CCn1ccnc1,17.7
3,CCOc1ccc(NC(=O)CN2CCN(CC(=O)Nc3ccc(C(N)=O)cc3)CC2)cc1,-36.9
4,COCCNC(=O)c1cccc(OC2CCN(Cc3ccc(F)cc3OC)CC2)c1,10.6
5,O=C1NC(=O)C(CCc2ccncc2)(CCc2ccncc2)C(=O)N1CCc1ccc(F)cc1,-77.1
6,CCOc1cc(NC(=S)NCCCN2CCOCC2)c(OCC)cc1NC(=O)c1ccccc1,16.1
7,Cc1ccc(N(C)S(=O)(=O)c2cccc(C(=O)Nc3ccc(C)cn3)c2)cc1,15.7
8,COCCN(CC1CCCN(C2Cc3ccccc3C2)C1)C(=O)c1ccc(C(C)=O)cc1 (stereo not shown),-51.9
9,OCCC1CN(Cc2cccc(-n3cccn3)c2)CCN1Cc1ccccc1 (stereo not shown),-13.4
10,Cn1c2ccccc2c2nnc(SC3CCOC3=O)nc21 (stereo not shown),3.35
11,Cc1cc2c(NC3CCCCC3)ncnc2s1.Cl,12
12,O=C(Nc1nc(-c2ccccc2)cs1)c1ccc(N2CCOCC2)c([N+](=O)[O-])c1,31.6
13,COc1ccc(-n2c(SCC(=O)N/N=C/c3ccccc3OCC(=O)O)nc3ccccc3c2=O)cc1,11.6
14,Cc1cccc(N(CC(O)CN2CCOCC2)S(=O)(=O)c2ccccc2)c1 (stereo not shown),11.2
15,Cl.Cn1c2c(c3ccccc31)CCN1CCC[C@]21c1ccccc1,12.1
16,CSc1nc(NCc2ccco2)c2c3c(sc2n1)CN(C)CC3,-38.8
17,Cc1c(CCOC(=O)c2ccccc2)sc[n+]1CC(=O)c1ccc(Br)cc1.[Br-],-82.8
18,O=C(Cn1nc(C(F)F)cc1C1CC1)NCCC1=CCCCC1,9.48
19,CN1CCN(c2ccc([N+](=O)[O-])cc2C(=O)Nc2ccccc2)CC1,-59.8
20,N#CNC(N)=Nc1cccc(Cl)c1,16.4
